Results: ChEMBL document CHEMBL1961873, “Compounds: GSK PKIS; Assays: Nanosyn kinase panel” (2012)

Key:
[1] = target: CDK3/Cyclin E (Homo sapiens) (UniProt P24864+Q00526); details: at 1 µM;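 also: each figure is a mean percent inhibition of the CDK3/cyclin E complex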
[2] = target: Cyclin-dependent kinase 4 (Homo sapiens) (UniProt P11802); details: at 0.1 µM
[3] = target: Cyclin-dependent kinase 4 (Homo sapiens) (UniProt P11802); details: at 1 µM
[4] = target: Cyclin-dependent kinase 5 (Homo sapiens) (UniProt Q00535); details: at 0.1 µM
Sequence of Cyclin-dependent kinase 5 (Homo sapiens) (Q00535 whole entry, looked up): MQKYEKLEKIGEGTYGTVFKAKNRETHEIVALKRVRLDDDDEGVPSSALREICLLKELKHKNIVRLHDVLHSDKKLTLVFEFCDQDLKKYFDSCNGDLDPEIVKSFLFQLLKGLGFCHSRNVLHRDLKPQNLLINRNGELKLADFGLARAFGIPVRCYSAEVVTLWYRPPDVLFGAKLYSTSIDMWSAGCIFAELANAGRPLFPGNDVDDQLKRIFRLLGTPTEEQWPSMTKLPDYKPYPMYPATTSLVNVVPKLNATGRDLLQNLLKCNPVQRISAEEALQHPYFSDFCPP

[5] = target: Cyclin-dependent kinase 5 (Homo sapiens) (UniProt Q00535); details: at 1 µM
[6] = target: Cyclin-dependent kinase 6 (Homo sapiens) (UniProt Q00534); details: at 0.1 µM
Sequence of Cyclin-dependent kinase 6 (Homo sapiens) (Q00534 whole entry): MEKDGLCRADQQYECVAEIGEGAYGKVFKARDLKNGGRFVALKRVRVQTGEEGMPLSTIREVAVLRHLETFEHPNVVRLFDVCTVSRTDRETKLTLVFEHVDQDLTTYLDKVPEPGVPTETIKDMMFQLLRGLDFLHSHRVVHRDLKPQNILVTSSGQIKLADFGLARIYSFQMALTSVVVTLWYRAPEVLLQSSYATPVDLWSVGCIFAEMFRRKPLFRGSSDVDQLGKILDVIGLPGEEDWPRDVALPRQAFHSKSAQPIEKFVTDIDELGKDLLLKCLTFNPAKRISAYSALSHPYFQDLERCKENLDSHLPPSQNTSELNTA

[7] = target: Cyclin-dependent kinase 6 (Homo sapiens) (UniProt Q00534); details: at 1 µM
[8] = target: Dual specificity protein kinase CLK2 (Homo sapiens) (UniProt P49760); details: at 0.1 µM
Sequence of Dual specificity protein kinase CLK2 (Homo sapiens) (P49760 whole entry, looked up): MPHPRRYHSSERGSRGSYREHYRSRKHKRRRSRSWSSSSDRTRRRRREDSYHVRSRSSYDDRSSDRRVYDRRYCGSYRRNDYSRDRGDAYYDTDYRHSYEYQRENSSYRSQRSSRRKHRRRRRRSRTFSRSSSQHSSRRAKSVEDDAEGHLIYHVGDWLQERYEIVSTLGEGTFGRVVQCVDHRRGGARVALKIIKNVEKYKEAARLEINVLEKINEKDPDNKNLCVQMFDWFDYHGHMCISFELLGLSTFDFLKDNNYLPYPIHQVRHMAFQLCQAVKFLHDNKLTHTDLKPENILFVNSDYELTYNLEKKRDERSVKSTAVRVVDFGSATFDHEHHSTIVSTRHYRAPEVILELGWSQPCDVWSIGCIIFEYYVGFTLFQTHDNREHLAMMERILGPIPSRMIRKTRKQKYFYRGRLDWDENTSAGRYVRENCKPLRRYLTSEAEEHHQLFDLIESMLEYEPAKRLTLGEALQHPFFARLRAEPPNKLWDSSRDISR

[9] = target: Dual specificity protein kinase CLK2 (Homo sapiens) (UniProt P49760); details: at 1 µM
[10] = target: Dual specificity protein kinase CLK3 (Homo sapiens) (UniProt P49761); details: at 0.1 µM
Sequence of Dual specificity protein kinase CLK3 (Homo sapiens) (P49761 whole entry, looked up): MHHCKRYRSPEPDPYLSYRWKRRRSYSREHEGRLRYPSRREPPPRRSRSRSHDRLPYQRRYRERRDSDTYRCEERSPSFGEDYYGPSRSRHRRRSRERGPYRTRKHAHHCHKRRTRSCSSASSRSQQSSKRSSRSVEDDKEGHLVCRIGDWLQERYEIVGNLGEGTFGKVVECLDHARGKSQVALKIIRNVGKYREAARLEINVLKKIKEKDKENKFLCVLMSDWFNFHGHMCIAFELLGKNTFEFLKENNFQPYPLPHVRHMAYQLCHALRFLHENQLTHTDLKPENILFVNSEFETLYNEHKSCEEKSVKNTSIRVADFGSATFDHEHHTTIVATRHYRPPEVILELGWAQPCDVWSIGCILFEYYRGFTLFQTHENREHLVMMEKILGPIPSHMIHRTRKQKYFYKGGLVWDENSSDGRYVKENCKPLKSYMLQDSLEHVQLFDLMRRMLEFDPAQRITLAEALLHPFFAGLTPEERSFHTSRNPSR

Sequence of Cyclin-dependent kinase 4 (Homo sapiens) (P11802 whole entry): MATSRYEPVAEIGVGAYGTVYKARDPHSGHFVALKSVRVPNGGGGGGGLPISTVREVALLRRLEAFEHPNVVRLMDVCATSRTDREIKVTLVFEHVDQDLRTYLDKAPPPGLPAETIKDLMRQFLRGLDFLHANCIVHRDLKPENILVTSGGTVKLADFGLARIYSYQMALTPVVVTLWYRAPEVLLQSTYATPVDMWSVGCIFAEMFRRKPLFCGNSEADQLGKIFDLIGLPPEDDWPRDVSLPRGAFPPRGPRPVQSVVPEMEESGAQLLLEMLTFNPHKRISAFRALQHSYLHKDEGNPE
Sequence of CDK3/Cyclin E (Homo sapiens) (P24864 whole entry, looked up): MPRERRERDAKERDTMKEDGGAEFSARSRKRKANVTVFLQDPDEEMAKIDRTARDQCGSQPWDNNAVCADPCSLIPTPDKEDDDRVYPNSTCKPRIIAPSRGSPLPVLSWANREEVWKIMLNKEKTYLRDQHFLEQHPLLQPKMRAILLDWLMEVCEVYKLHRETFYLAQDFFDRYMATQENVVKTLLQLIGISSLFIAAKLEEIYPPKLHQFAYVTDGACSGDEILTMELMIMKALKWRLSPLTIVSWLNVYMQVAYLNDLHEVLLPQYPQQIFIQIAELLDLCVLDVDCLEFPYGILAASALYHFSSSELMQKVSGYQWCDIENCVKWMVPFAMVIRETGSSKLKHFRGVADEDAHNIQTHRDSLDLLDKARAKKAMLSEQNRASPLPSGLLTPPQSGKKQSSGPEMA
Sequence of CDK3/Cyclin E (Homo sapiens) (Q00526 whole entry, looked up): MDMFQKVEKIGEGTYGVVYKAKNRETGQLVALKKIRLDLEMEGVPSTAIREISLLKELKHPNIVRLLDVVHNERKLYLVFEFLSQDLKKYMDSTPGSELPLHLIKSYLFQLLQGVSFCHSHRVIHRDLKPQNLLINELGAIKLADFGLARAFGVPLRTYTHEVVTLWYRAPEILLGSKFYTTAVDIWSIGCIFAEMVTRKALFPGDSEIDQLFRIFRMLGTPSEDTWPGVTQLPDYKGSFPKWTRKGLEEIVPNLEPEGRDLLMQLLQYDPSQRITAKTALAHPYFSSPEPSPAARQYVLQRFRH

SMILES	inhibition [1] [%]	inhibition [2] [%]	inhibition [3] [%]	inhibition [4] [%]	inhibition [5] [%]	inhibition [6] [%]	inhibition [7] [%]	inhibition [8] [%]	inhibition [9] [%]	inhibition [10] [%]
COC(=O)c1sc(-n2cnc3cc(OC)c(OC)cc32)cc1OCc1ccccc1C(F)(F)F	-1.85	2.28	3.18	1.35	2.46	-2.2	5.15	1.6	2.65	0.11
CNC(=O)c1cccc(C#Cc2cncnc2Nc2ccc(OCc3cccc(F)c3)c(Cl)c2)c1	3.72	2.35	3.08	1.3	2.33	4.83	1.6	0.38	2.72	-0.87
FC(F)(F)c1cccc(-c2nn3ncccc3c2-c2ccnc(Nc3ccc4c(c3)OCCO4)n2)c1	-0.03	2.66	4.56	1.65	2.11	-1.79	2.39	1.11	0.64	0.73
c1cc(-c2cnn3nc(N4CCOCC4)ccc23)nc(NC2CC2)n1	17.4	15	57.8	2.71	23.3	11.8	30.7	9.32	52	1.88
COc1cccc(-c2c[nH]c3c(N/N=C/c4ccncc4)ncnc23)c1	51.3	10.5	45.7	38.8	73.1	12.2	51.4	2.83	20.4	2.11
NS(=O)(=O)c1ccc(N/N=C2\C(=O)Nc3ccc4ncccc4c32)cc1	99.2	48	76.2	79	83.4	53.5	81.4	19.3	72.3	2.36
CCn1cc(-c2ccnc3[nH]ccc23)c(-c2cccc(NC(=O)Nc3ccc(OCc4ccccc4)cc3)c2)n1	-2.23	1.32	-0.47	-0.05	-0.93	-2.8	-4.5	-0.56	-2.09	-0.94
O=S(=O)(CCNCc1ccc(-c2ccc3ncnc(Nc4ccc(OCc5cccc(F)c5)c(Cl)c4)c3c2)o1)c1ccccc1	-1.98	4.84	5.57	0.05	1.21	0.74	2.65	0.01	1.31	0.95
CS(=O)(=O)CCNCc1ccc(-c2ccc3ncnc(Nc4ccc(OCc5ccccc5)c(C(F)(F)F)c4)c3c2)o1	-3.61	2.38	3.96	0.23	1.58	-1.88	-4.19	0.79	-2.13	0.57
COc1ccc(-c2oc3ncnc(N)c3c2-c2ccc(NC(=O)Nc3cc(C(F)(F)F)ccc3F)cc2)cc1	42.4	3.09	5.04	1.02	4.32	3.24	3.67	3.66	26.6	1.97
Nc1nc(-c2cccc(Cl)c2)c(-c2ccc3ncccc3n2)s1	-3.18	1.67	1.92	0.34	0.13	-7.38	-2.65	2.6	9.25	2.15
CN1CCC(n2cnc(-c3ccc(F)cc3)c2-c2ccnc(Nc3ccccc3)n2)CC1	-2.19	1.36	2.55	0.25	1	3.89	0.2	1.64	1.56	0.75
COc1cc(N2CCN(C(C)C)CC2)ccc1Nc1nc(Nc2ccc(F)cc2C(N)=O)c2cc[nH]c2n1	0.34	1.59	5.82	0.74	0.58	-2.83	2.77	37.3	88.4	1.64
N#Cc1c(NC(=O)CN2CCOCC2)sc2c1CCCC2	0.79	6.39	5.4	4.75	5.34	5.33	7.63	1.09	2.7	4.98
CN1CCC(n2cnc(-c3ccc(F)cc3)c2-c2ccnc(N)n2)CC1	-0.17	0.29	1.34	0.36	1.02	1.87	0.65	2.8	13.8	0.99
Fc1ccc(-c2nn3ccccc3c2-c2ccncc2)cc1	-1.11	1.37	2.18	0.46	0.96	-1.88	2.7	0.24	1.47	0.63
Cc1ccc2c(-c3ccnc(Nc4ccccc4)n3)c(-c3ccc(F)cc3)nn2n1	2.55	6.51	6.75	0.32	2.21	3.66	5.2	2.31	2.23	1.04

SMILES	inhibition [1] [%]	inhibition [2] [%]	inhibition [3] [%]	inhibition [4] [%]	inhibition [5] [%]	inhibition [6] [%]	inhibition [7] [%]	inhibition [8] [%]	inhibition [9] [%]	inhibition [10] [%]
CCn1c(-c2nonc2N)nc2c(C#CC(C)(C)O)nc(OC[C@H](N)c3ccccc3)cc21	-0.33	2.31	2.26	1.23	3.05	-3.58	-0.97	1.87	12.1	1.29
Fc1ccc(-c2cc(-c3c[nH]nc3-c3ccccn3)ccn2)cc1	-1.83	1.98	1.18	-0.24	-1.54	-0.57	2.29	2.53	2.71	1.32
CN(C)CCOc1ccc(-c2nc(-c3ccncc3)c(-c3ccc4c(c3)CC/C4=N\O)[nH]2)cc1	-2.98	2.94	6.21	2.41	5.88	7.36	9.02	-1.13	2.18	1.97
COc1ccc(CNC(=O)c2ccc(-c3cc(-c4nnc(C)o4)ccc3C)cc2)cc1	-1.03	1.82	2.19	1.52	1.19	-1.69	-2.05	0.99	2.3	2.46
CNC(=O)c1cncc(/C=C/c2ccccc2Cl)c1	-0.07	-1.43	-0.33	0.19	2	2.81	-1.1	-0.38	0.35	-0.85
COC(=O)Nc1nc2ccc(S(=O)(=O)c3ccc(NC(=O)Nc4cc(C(F)(F)F)ccc4F)cc3)cc2[nH]1	-2.43	2.72	4.04	1.61	2.38	0.21	2.9	0.38	1.96	0.87
COc1ccc2c(-c3ccnc(Nc4cccc(OC(F)(F)F)c4)n3)cnn2n1	20.3	3.8	18	5.51	36.3	9.65	14.6	95.4	98.3	13.2
N#Cc1c(NC(=O)c2ccc(F)cc2)sc2c1CCCC2	-1.72	0.38	1.59	0.42	0.28	-1.23	-0.13	-1	1.4	0.44
NS(=O)(=O)c1ccc(Nc2ncc(-c3ccccc3)o2)cc1	77.2	9.25	26.5	23.8	70.3	13.1	48.6	1.81	1.67	2.28
CCn1c(-c2nonc2N)nc2cnc(Oc3cccc(NC(=O)c4ccc(N(C)C)cc4)c3)cc21	-1.3	1.81	1.34	0.66	1.93	-1.64	1.62	-0.04	1.15	0.38
COc1cccc(-n2ncc3c(N/N=C/c4ccc(F)cc4)ncnc32)c1	4.95	6.67	17.3	9.38	32.8	7.13	16.8	2.52	4.42	3.03
CCCN1CCC(c2ccc(Nc3nc(Nc4cc(F)ccc4C(N)=O)c4cc[nH]c4n3)c(OC)c2)CC1	-1.93	7.7	25.7	2.09	6.47	4.48	17.9	59.1	93.8	3.2
CCc1nn2ncccc2c1-c1ccnc(NC2CC2)n1	2.56	5.47	17.6	0.79	6.84	0.16	10.1	0.1	3.21	0.31
COc1cc(Nc2nccc(Nc3ccc4c(C)n[nH]c4c3)n2)cc(OC)c1OC	4.99	2.86	3.18	1.21	2.36	1.52	3.31	1.62	2.36	0.25
COc1cc2c(cc1Nc1nc(Nc3ccsc3C(N)=O)c3cc[nH]c3n1)N(C(=O)CN(C)C)CCC2(C)C	-1.09	5.42	8.61	6.36	7.33	1.59	9.92	29	79.5	2
Fc1cccc(COc2ccc(Nc3ncnc4sc(-c5ccco5)cc34)cc2Cl)c1	-1.8	3.4	5.13	-0.01	2.77	0.43	-0.36	1.15	-0.23	0.59
